Assay outcomes: PubChem, National Center for Advancing Translational Sciences (NCATS)
A selection: hits, their analogues and other compounds. The true share with any hit is near 2.4%.
D2 antag – HTS Assay for Allosteric Antagonists of the Human D2 Dopamine Receptor: Primary Screen for Antagonists. D(2) dopamine receptor (Homo sapiens), P14416. HEK293 TREx D2 cells, calcium flux, dopamine EC80. inhibition, % at 10 µM. 2% of 340,000 active; in the data active means inhibition above about 30%; inactive means below that, where a call was filed
Target sequence (P14416 whole entry, looked up): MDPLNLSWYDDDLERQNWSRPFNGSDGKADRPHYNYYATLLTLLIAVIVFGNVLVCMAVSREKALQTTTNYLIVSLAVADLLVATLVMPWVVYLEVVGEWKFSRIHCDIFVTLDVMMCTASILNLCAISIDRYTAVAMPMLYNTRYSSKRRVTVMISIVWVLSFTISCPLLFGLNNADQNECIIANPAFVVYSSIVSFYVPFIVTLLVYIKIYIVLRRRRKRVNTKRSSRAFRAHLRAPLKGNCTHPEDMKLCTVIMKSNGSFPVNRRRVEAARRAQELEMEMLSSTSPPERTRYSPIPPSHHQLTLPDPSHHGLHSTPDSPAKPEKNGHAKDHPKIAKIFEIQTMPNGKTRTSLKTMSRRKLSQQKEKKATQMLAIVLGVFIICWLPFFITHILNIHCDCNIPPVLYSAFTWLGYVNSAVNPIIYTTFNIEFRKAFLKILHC
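Calcium mobilization kinetics were recorded at 1 s intervals in tetracycline-induced HEK293 T-REx D2 cells, first for 180 s after compound addition and then 180 s after EC80 dopamine.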
D2 ag-1 – HTS Assay for Allosteric Agonists of the Human D2 Dopamine Receptor: Primary Screen for Agonists | D(2) dopamine receptor (Homo sapiens), P14416 | HEK293 T-REx D2 cells, calcium flux agonist mode | activation, % at 2 µM | 0.53% of 340,000 active;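 active means activation over 3 SD above normal in the single-dose calcium agonist read, cut at about 30% in these data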
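Agonism is scored from calcium flux in a force-coupled, inducible HEK293 cell line expressing D2, read kinetically for 180 s after compound addition against dopamine controls.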
D2 PAM-1 – Beta-Arrestin HTS for Positive Allosteric Modulators of the Human D2 Dopamine Receptor: Potentiators. DiscoveRx D2 beta-arrestin cells, luminescence, 90 min; 100% = 57 uM dopamine signal. potentiation, % (concentration not given with the values). 0.23% of 360,000 active; in the data active means potentiation above about 50%; inconclusive means mostly about 30% to 49%
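D2 cells co-treated with compound plus 50 nM dopamine (EC20) for 90 min at 37 deg C to detect potentiation. Beta-arrestin recruitment was read as enzyme-fragment luminescence after 1 h at ambient temperature. Full response was set by 57 uM dopamine.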
D2 ag-2 – Beta-Arrestin HTS for Positive Allosteric Modulators of the Human D2 Dopamine Receptor: Agonists; 0.084% of 360,000 active; AID 624465, 2012; activation, % (concentration not given with the values); D(2) dopamine receptor (Homo sapiens), P14416; DiscoveRx PathHunter D2 beta-arrestin, luminescence, 90 min; 100% = 57 uM dopamine signal; in the data active means activation above about 40%; inconclusive means between about 15% and that limit
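DiscoveRx PathHunter D2 beta-arrestin cells (2,100/well) attached overnight, then compound-stimulated 90 min at 37 C in HBSS/10 mM HEPES/0.1% Tween-20 buffer; beta-galactosidase complementation read by luminescence after 1 h at ambient temperature. Dopamine 57 uM final (EC100) as control.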
D2 PAM-2 – HTS Assay for Positive Allosteric Modulators of the Human D2 Dopamine Receptor: Primary Screen for Potentiators; 0.34% of 340,000 active; potentiation, % at 10 µM; HEK293 T-REx D2, calcium flux, EC20 dopamine potentiation; AID 485347, 2010;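 active means potentiation over 3 SD above the plate norm, cut at about 30% in these data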
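Cells plated with tetracycline inducer and held overnight at 30 C; calcium dye loaded 30–90 min at room temperature; baseline taken, compound added and read 180 s; EC20 dopamine then added and read 180 s.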
Large screens that a line does not name were inactive; ! = not confirmed by another sample.

CC1(C)CSC(=NCc2ccccc2)N1C(=O)c1cccc([N+](=O)[O-])c1	D2 antag 54, D2 ag-1 83
CCOC(=O)C1(C)CCCN1C(=O)c1ccc(N(C)C)cc1 (configuration not stated)	none (no result: D2 antag, D2 ag-1, D2 PAM-2)
COc1ccccc1N1CCN(C2CCCN(S(=O)(=O)c3ccc(C)cc3)C2)CC1 (configuration not stated)	D2 antag 66.5
Cc1nc(N2CCOCC2)c(C#N)c2c1COC(C)(C)C2	D2 PAM-2 32.6
Fc1ccc(Nc2nc3ccccc3s2)cc1	D2 antag 33
COc1ccccc1NC(=O)c1ccc(NC(=O)c2ccco2)cc1	none
Cc1ccsc1/C=N/NC(=O)c1cccs1	none
Cc1cccc(C)c1NC(=S)N/N=C/c1ccc(C(=O)O)cc1	D2 antag 36.2
Cc1cc(C)c(OCCCCN(C)Cc2ccccc2)c(C)c1	D2 antag 33
CCOC(=O)CNC(=O)CSc1nnc(-c2ccco2)n1N	D2 antag 34.3
COc1ccc(OC)c(-c2nc(C(=O)NC3CCN(Cc4ccccc4)CC3)cc3c2[nH]c2ccccc23)c1	D2 antag 80.8
O=C(NCCc1ccccc1)c1ccc(-c2ccccc2C(F)(F)F)o1	none
COc1ccc(/C=N/NC(=O)c2ccc(O)cc2O)cc1CSc1ccccn1	D2 ag-1 39.2
O=c1c2ccccc2[nH]c(=S)n1CCCN1CCC(Cc2ccccc2)CC1	D2 antag 82
COc1ccc(/C=C(\NC(=O)c2ccccc2)C(=O)NCCN2CCOCC2)cc1	none (no result: D2 antag, D2 ag-1)
O=C(c1cc2c(s1)CCCC2)N1CCN(Cc2ccc3c(c2)OCO3)CC1	D2 antag 74.7
CC(=O)Nc1ccc(S(=O)(=O)N(C2=NCC(C)S2)c2ccccc2)cc1 (configuration not stated)	D2 antag 51
COc1ccc(NC(=O)c2oc3ccccc3c2NC(=O)Cc2cccs2)cc1	none (no result: D2 antag, D2 PAM-1, D2 ag-2)
Cn1c(CN2CCCC2)nc2cc(NC(=O)COc3ccc(Cl)cc3)ccc21	D2 antag 41
O=C(N/N=C/c1cccnc1)c1cccc(Cl)c1	D2 antag 35.0
CN(C(=O)COC(=O)C1CCN(S(=O)(=O)c2ccc3c(c2)OCCO3)CC1)c1ccccc1	none
CCN(C(=O)c1ccc(Br)o1)C1CCS(=O)(=O)C1 (configuration not stated)	none
CCc1nn2c(=O)cc(COC(=O)c3ccccc3NC(=O)c3ccc(C(C)(C)C)cc3)nc2s1	none (no result: D2 antag, D2 PAM-1, D2 ag-2)
Cc1c(C(=O)Nc2ccc3c(c2)OCCO3)sc2nc(-c3ccccc3)cn12	D2 antag 73
Cc1cc(OCCCCCN2CCCC2)ccc1Cl	D2 antag 59
Cc1cc(C(=O)N2CCN(S(=O)(=O)c3ccccc3C#N)CC2)c(C)o1	none
O=C(N/N=C/c1cn[nH]c1-c1ccccc1)c1ccco1	none
CCc1ccc(NC(=O)C(=O)NCC(c2cccnc2)N2CCN(c3ccc(F)cc3)CC2)cc1 (configuration not stated)	none (no result: D2 antag, D2 PAM-1, D2 ag-2)
CCCN(C(=O)c1sc2nc3n(c(=O)c2c1C)CCCC3)c1ccccc1C	none (no result: D2 antag, D2 PAM-1, D2 ag-2)
Cc1ccc(OCC(=O)c2c(N)n(C)c(=O)n(C)c2=O)c([N+](=O)[O-])n1	D2 antag 33
CC(NC(=O)CN1C(=O)c2ccccc2C1=O)c1ccccc1 (configuration not stated)	none (no result: D2 antag, D2 ag-1, D2 PAM-2)
COc1ccc(F)cc1-c1cc(C(=O)Nc2ccc(NC(C)=O)cc2)[nH]n1	none (no result: D2 antag, D2 ag-1, D2 PAM-2)
COc1cc(/C=N/Nc2cc(C)nc(NS(=O)(=O)c3ccc(C)cc3)n2)ccc1O	none
COc1ccc(N2CCN(Cc3nc(N)nc(Nc4ccccc4OC)n3)CC2)cc1	none
Cc1ccc(C)c(N2CCN(C(=O)C3CCN(c4nc(-c5ccc(C(C)C)cc5)no4)CC3)CC2)c1	none (no result: D2 antag, D2 PAM-1, D2 ag-2)
CCOc1cccc(C(=O)N(Cc2ccc(CC)cc2)C2CCS(=O)(=O)C2)c1 (configuration not stated)	none (no result: D2 antag, D2 PAM-1, D2 ag-2, D2 PAM-2)
O=C(CSCc1ccccc1Br)N/N=C/c1ccc2c(c1)OCO2	none
COc1ccccc1-n1c(=O)n(C)c2c(C(N)=O)nc(-c3cc(OC)c(OC)c(OC)c3)nc21	none (no result: D2 antag, D2 PAM-1, D2 ag-2)
O=C(NCCN1CCN(C(=O)c2ccc(F)cc2)CC1)c1ccc(F)cc1	D2 antag 64
Cc1csc(/C(=N/OC(=O)c2ccco2)C(N)=O)n1	D2 antag 42
CSc1cccc(NC(=O)CC(c2ccc(F)cc2)N2Cc3ccccc3C2=O)c1 (configuration not stated)	none (no result: D2 antag, D2 PAM-1, D2 ag-2)
O=C1N[C@@H](Cc2ccccc2)[C@@H](c2ccco2)O1	D2 antag 32
NC(=N\N=CCc1ccccc1)/C(N)=N/N=CCc1ccccc1	none (no result: D2 antag, D2 ag-1, D2 PAM-2)
COCCCNC(=O)C1CCN(c2cc(C)nc3c(-c4ccc(OC)c(OC)c4)c(C)nn23)CC1	none (no result: D2 antag, D2 PAM-1, D2 ag-2)
O=C(NCC1CCCN(Cc2ccccc2F)C1)c1cccc(C(F)(F)F)c1 (configuration not stated)	D2 antag 31
COc1ccc(/C=C/C(=O)OCC(=O)c2ccc[nH]2)cc1	D2 antag 38.1
Cc1ccc2nc(-c3cccnc3SCC(=O)N3c4ccccc4CC3C)[nH]c2c1 (configuration not stated)	none
COc1ccccc1Nc1nn2c(=O)c3ccc(C(=O)NCc4ccc(F)cc4)cc3nc2s1	none (no result: D2 antag, D2 PAM-1, D2 ag-2)
O=C(NCCNc1ccc([N+](=O)[O-])cc1)c1ccccc1Br	D2 PAM-2 34
NCCC(=O)N1c2ccccc2Sc2ccc(Cl)cc21	D2 antag 48, D2 ag-1 42
CN(C(=O)COC(=O)c1cc(F)c(F)cc1Cl)c1ccccc1	D2 antag 32
CCN(CC)S(=O)(=O)c1ccc(NC(=O)[C@H](CSCc2ccccc2)N2Cc3ccccc3C2=O)cc1	none (no result: D2 antag, D2 PAM-1, D2 ag-2)
Cc1cc(OC(C)C(=O)NC2CCN(Cc3ccccc3)CC2)c2c(C)cc(=O)oc2c1 (configuration not stated)	D2 antag 73
